Source: PubChem BioAssay
Sampled rows, rich in hits. Any-hit rate of the full collection: about 2.8%.
TGFb inhibitor: TGF-b pathway inhibition; HepG2 CAGA-GFP TGF-b/SMAD3 reporter, GFP fluorescence, 18 h; TGF-beta stimulated, 500 pg/mL final; Potency, µM (series often up to 46.1 µM), most hits filed as inhibitors; 1.2% of 410,000 active; AID 588855; note: nearly all actives have a fitted effect of over 65% in size
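TGF-beta reporter screen: HEPG2 CAGA-GFP, 1% FBS, 500 pg/mL TGF-beta final, 18 h; per-cell GFP summed per well; curves fitted and categorized by class.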
ATXN2 expr inh: inhibitors of ATXN2 expression; HEK-293 ATXN2-luciferase reporter, luminescence, 24 h; Potency, µM (titrated, usually from 57 µM), actives largely listed as inhibitors; 0.72% of 360,000 active; AID 1745845; note: nearly all actives have a fitted effect of over 55% in size
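qHTS (up to 57 uM final) was run with 24 h compound exposure of reporter cells at 37 °C. Each well was multiplexed: SteadyGlo luminescence measured ATXN2-luciferase expression after a fluorogenic Gly-Phe-AFC viability readout (25 uM final).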
HttQ103 aggreg: reduces HttQ103-GFP aggregates in PC12 cells | PC12 HttQ103-GFP aggregates, Acumen cytometry, 40 h | Potency, µM (titrated, usually from 46.1 µM), usual class: inhibitors | 1.1% of 220,000 active; note: nearly all actives have a fitted effect of over 60% in size
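Huntingtin Q103 exon 1–GFP aggregates in induced PC12 cells (100 nM tebufenozide) were quantified by cytometry from lysates, with compounds dosed in titration.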
ATXN viability: cell viability loss in ATXN counter-screen | S2 cells (HEK-293 line with an ATXN2-luciferase reporter) viability, CellTiter-Fluor protease fluorescence, 24 h | Potency, µM (highest dose often 56.7 µM), hits mostly cytotoxic | 0.49% of 400,000 active | AID 651635; note: nearly all actives have a fitted effect of over 40% in size
HTT ATP protect: Huntington cell model cytoprotection by ATP luminescence; PC12 HTT-Q103 induced, cytoprotection, ATP luminescence, 40 h; Potency, µM (series often up to 56.4 µM), most hits filed as activators; 0.14% of 230,000 active; AID 1471; note: nearly all actives have a fitted effect of over 45% in size
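Quantitative HTS on tebufenozide-induced (100 nM) PC12 cells expressing HTTQ103 exon 1–GFP; compounds tested as a concentration series; survival measured via cellular ATP.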
HepG2 tox-1: HepG2 cytotoxicity, counter-screen for TGF-b inhibitors; HepG2 CAGA-GFP viability, ATP luminescence, 18 h; Potency, µM (series often up to 46.1 µM), usual class: cytotoxic; 0.76% of 410,000 active; AID 588856
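HepG2 CAGA-GFP cells (1000/well, DMEM with 1% FBS) received compound, then TGF-beta at 500 pg/mL final, and were incubated 18 hours at 37 degrees C. Viability was read by CellTiter-Glo luminescence. Media-only wells were set as complete cell-killing and DMSO as no toxicity.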
TGFb CAGA inh: TGF-b pathway inhibition, cherry-pick retest; shares compounds with TGFb inhibitor; HepG2 CAGA-GFP TGF-b reporter, GFP fluorescence, 18 h; cells stimulated with TGF-beta, 500 pg/mL; Potency, µM (series often up to 46.1 µM), hits mostly inhibitors; 63% of 1,600 active; note: nearly all actives have a fitted effect of over 65% in size
HepG2 tox-2: toxic to HepG2 cells in TGF-b counterscreen; shares compounds with TGFb inhibitor; HepG2 CAGA-GFP viability, ATP luminescence, 18 h; cells stimulated with TGF-beta, 500 pg/mL; Potency, µM (doses to about 46.1 µM), most hits filed as inhibitors; 27% of 1,600 active; AID 720535; note: nearly all actives have a fitted effect of over 70% in size
CCL64 TGFb inh: blocks TGF-b signaling in CCL64 reporter cells; CCL64 CAGA-GFP reporter, TGF-b stimulated, GFP fluorescence, 18 h; shares compounds with TGFb inhibitor; 41% of 1,600 active; Potency, µM (top dose mostly 46.1 µM), usual class: inhibitors; note: nearly all actives have a fitted effect of over 65% in size
TGFb COP inh: TGF-b inhibition validated with COP promoter; shares compounds with TGFb inhibitor; 3% of 1,600 active; Potency, µM (series often up to 46.1 µM), usual class: inhibitors; HepG2 COP-GFP TGF-b reporter, GFP fluorescence, 18 h; cells stimulated by added recombinant TGF-beta; note: nearly all actives have a fitted effect of over 70% in size
Each line names hits and unclear results; the compound was inactive in the other large screens (follow-up assays come after a bar, where shown); ! = repeats disagree. Calls come from the whole dose curve; as a rule, active = well fitted curve in the direction sought with a large enough effect; inconclusive = small, poorly fitted or top-dose-only effect, or another doubt; inactive = no such curve, though single readings can be large; an effect the other way counts as inactive or inconclusive.

COc1cccc(C2C3=C(N=c4s/c(=C\c5cccc(O)c5)c(=O)n42)c2ccccc2CC3)c1OC (stereo unspecified)	TGFb inhibitor 18µM | TGFb CAGA inh 5.8µM | HepG2 tox-2 inconclusive | CCL64 TGFb inh 2.9µM | TGFb COP inh inactive
O=C(Cc1cscn1)N1CCOc2ccc(CN3CCN(c4ccccn4)CC3)cc2C1	none (no result: TGFb inhibitor, ATXN2 expr inh, HttQ103 aggreg, HTT ATP protect, HepG2 tox-1)
c1ccc2sc(C3CCN(Cc4nnnn4Cc4ccc5c(c4)OCO5)CC3)nc2c1	TGFb inhibitor 14µM, HttQ103 aggreg inconclusive | TGFb CAGA inh inconclusive | HepG2 tox-2 inactive | CCL64 TGFb inh inactive | TGFb COP inh inactive
COc1ccc(CNC(=O)c2nc(S(=O)(=O)Cc3ccccc3)ncc2Cl)cc1	TGFb inhibitor 6.3µM, ATXN viability 18µM, HepG2 tox-1 13µM (no result: ATXN2 expr inh, HttQ103 aggreg, HTT ATP protect) | TGFb CAGA inh 3.7µM | HepG2 tox-2 16µM | CCL64 TGFb inh 2.3µM | TGFb COP inh inconclusive
Cc1ccc(N(CC(O)Cn2c3ccccc3c3ccccc32)S(C)(=O)=O)c(C)c1 (stereo unspecified)	TGFb inhibitor inconclusive
COc1ccc(Nc2nc(-c3ccccc3)nc3ccccc23)cc1	TGFb inhibitor inconclusive, ATXN viability inconclusive (no result: HttQ103 aggreg, HTT ATP protect) | TGFb CAGA inh inconclusive | HepG2 tox-2 inactive | CCL64 TGFb inh inconclusive | TGFb COP inh inactive
CC[C@]12c3[nH]c4cc(-c5ccco5)ccc4c3CCN1C(=O)[C@@H](CC(=O)NCC13CC4CC(CC(C4)C1)C3)C[C@@H]2C(=O)N1CCN(C(=O)c2ccco2)CC1	TGFb inhibitor 13µM, ATXN2 expr inh inconclusive, ATXN viability inconclusive (no result: HttQ103 aggreg, HTT ATP protect) | TGFb CAGA inh inconclusive | HepG2 tox-2 inactive | CCL64 TGFb inh inconclusive | TGFb COP inh inactive
COc1ccc(CC2C(=O)NC(C)C(=O)N(C)C3Cc4ccc(cc4)Oc4cc(ccc4O)CC(C(=O)NC(C)C(=O)NC(C)C(=O)N2C)N(C)C3=O)cc1 (stereo unspecified)	ATXN2 expr inh 0.238µM, ATXN viability 0.0597µM (no result: HttQ103 aggreg, HTT ATP protect) | TGFb CAGA inh 0.0184µM | HepG2 tox-2 0.206µM | CCL64 TGFb inh 0.0206µM | TGFb COP inh inactive
Cc1ccccc1OCC(O)CNC1CCC(NCC(O)COc2ccccc2C)CC1 (stereo unspecified)	TGFb inhibitor 5.62µM, ATXN2 expr inh inconclusive, ATXN viability inconclusive, HepG2 tox-1 1.78µM (no result: HttQ103 aggreg, HTT ATP protect) | TGFb CAGA inh 4.61µM | HepG2 tox-2 5.17µM | CCL64 TGFb inh inconclusive | TGFb COP inh inconclusive
O=C(C[n+]1ccccc1Cl)c1ccc(O)c(O)c1	none (no result: ATXN2 expr inh, HttQ103 aggreg, ATXN viability, HTT ATP protect)
COc1cccc(Nc2ncnc3ccccc23)c1	HttQ103 aggreg inconclusive
NCCC(=O)[N-][C@@H](Cc1cnc[nH]1)C(=O)O.[Zn]	none (no result: TGFb inhibitor, ATXN2 expr inh, HttQ103 aggreg, HTT ATP protect, HepG2 tox-1)
CC(C)(C)c1ccc(NC(=O)COC(=O)c2ccccc2OCC(=O)Nc2ccc(Br)cc2)cc1	none (no result: ATXN2 expr inh, HttQ103 aggreg, ATXN viability, HTT ATP protect)
COc1ccc(-c2cccc3c2OC(CNC(=O)c2ccccc2-n2cccn2)C3)nn1 (stereo unspecified)	none (no result: TGFb inhibitor, ATXN2 expr inh, HttQ103 aggreg, HTT ATP protect, HepG2 tox-1)
Nc1cccnc1S(=O)(=O)c1cccc(C(F)(F)F)c1	none (no result: HttQ103 aggreg, HTT ATP protect)
Cc1ccc(NC(=O)c2ccc(Nc3c([N+](=O)[O-])cc([N+](=O)[O-])cc3[N+](=O)[O-])cc2)cc1	TGFb inhibitor 13µM, ATXN2 expr inh 20µM, HttQ103 aggreg inconclusive (no result: ATXN viability, HTT ATP protect) | TGFb CAGA inh 8.2µM | HepG2 tox-2 inconclusive | CCL64 TGFb inh 6.5µM | TGFb COP inh inactive
COc1cccc2sc(Nc3nnc(-c4cccs4)o3)nc12	none
COc1ccc(-c2cc3ccccc3oc2=O)cc1NC(=O)c1ccc([N+](=O)[O-])o1	TGFb inhibitor 6.31µM, HttQ103 aggreg inconclusive, ATXN viability inconclusive | TGFb CAGA inh 1.84µM | HepG2 tox-2 inconclusive | CCL64 TGFb inh inactive | TGFb COP inh inactive
COc1cccc(Cn2nc3c4cc(F)ccc4n(Cc4ccc(F)cc4)cc-3c2=O)c1	none (no result: HttQ103 aggreg, HTT ATP protect)
